Measurements as given in PubChem BioAssay (NCI).
About 83,000 compounds went through this panel and 20% of them were active in at least one assay; those are over-represented in the sample as a whole.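 Results are percent growth after 48 hours of single-concentration exposure. 100 means growth as in untreated cells, lower positive values show inhibition; negative values down to -100 show cell death.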 Values without a mark were called inactive. Calls of active or inactive are those of the source. Rule for the calls: active = growth percent below 10; inactive = the rest.

test system: HS 578T breast; assay: NCI-60 one-dose screen, 48 h (100 = growth as untreated, 0 = no growth, -100 = all killed); details: 10 µM unless noted

Row | Structure (SMILES) | growth
1 | COc1ccc2c(c1)c(CC(=O)[Se]CC#N)c(C)n2C(=O)c1ccc(Cl)cc1 | 28.3%
2 | C=C(C)[C@@H]1CC[C@]2(COCCCNCCC#N)CC[C@]3(C)[C@H](CC[C@@H]4[C@@]5(C)CC[C@H](OCCCNCCC#N)C(C)(C)[C@@H]5CC[C@]43C)[C@@H]12 | 72.6%
3 | CCN1CCN(Cc2cn(-c3ccc(S(N)(=O)=O)cc3)nn2)CC1 | 102%
4 | COc1cc(OC)c(/C=C/S(=O)(=O)Cc2ccc(OC)c(NCC(=O)NO)c2)c(OC)c1 | 17%
5 | CS(=O)(=O)Nc1cc(-c2ccc3ncc(C#N)c(NCc4ccccc4O)c3c2)cnc1Cl | -17.9% (active)
6 | CC1(C)[C@@H](O)CC[C@]2(C)[C@H]3CC[C@@H]4[C@H]5[C@H](C(=O)/C=C\c6ccncc6)CC[C@]5(O)CC[C@@]4(C)[C@]3(C)CC[C@@H]12 | 39.3%
7 | COc1ccccc1N1CCN(C2=CC(=O)C(C)=C(C)C2=O)CC1 | 103%
8 | O=C(CSc1nnc(-c2ccc(Cl)cc2)n1-c1ccccc1)Nc1cccc(Cl)c1 | 54.4%
9 | COc1ccccc1C(=O)Nc1cccc2c1C(=O)C(=O)C=C2 | 102%
10 | CCc1cccc(NC(=O)CNc2cc(S(=O)(=O)N(C)C)cc(C)c2C)c1 | 97.2%
11 | O=C(NNc1nc2cc(F)c(F)cc2n2c(CN3CC4CNCC4C3)ccc12)c1ncccn1 (stereo unspecified) | 71.5%
12 | NC(N)=Nc1ccc(Nc2cccc(Nc3ccc(Cl)c(C(F)(F)F)c3)c2)cn1 | 28.4%
13 | CCN(CC)c1ccc(NC2=C(Cl)C(=O)c3nc(C)ccc3C2=O)cc1 | 65.4%
14 | CC1(C)CC[C@]2(CN)CC[C@]3(C)C(=CC[C@@H]4[C@@]5(C)CCCNC(C)(C)[C@@H]5CC[C@]43C)[C@H]2C1 | 108%
15 | NC(=O)c1cccc(-n2ccc3cc(NC(=O)Nc4ccc(N5CCOCC5)c(C(F)(F)F)c4)ccc32)n1 | -21.8% (active)
16 | C#CCn1cccc1CNc1ccc(OC)cc1 | -40% (active)
17 | O=C1[C@@H]2Cc3c([nH]c4ccccc34)[C@H](c3c(Cl)cccc3Cl)N2C(=O)CN1C1CCN(CC2CCCCC2)CC1 | 18.7%
18 | C#CCC#CCN1CCC[C@H]1C(=O)NCC(=O)OC | 117%
19 | COc1ccc(-c2cc(-c3ccc(Cl)cc3)c(C#N)c(=O)n2Cc2ccc(C(=O)O)cc2)cc1 | 31.9%

Row | Structure (SMILES) | growth
20 | COc1ccc2c(c1)Oc1nc(N)c(C#N)c(N)c1C2Sc1ccc(C)cc1 (stereo unspecified) | 14.8%
21 | N#Cc1cccc(CN2CCc3ncn(Cc4ccc(Cl)cc4)c(=O)c3C2)c1 | 35.9%
22 | Cc1nc2ncc(-c3ccc4ncnc(NCc5ccccc5)c4c3)cc2[nH]1 | 29.2%
23 | N=c1c2cc(-c3ccccc3)oc2ncn1/N=C/c1ccc(Cl)cc1 | 81.7%
24 | COc1ccc(N2C(=O)c3cc(Cl)ccc3NC2SCc2ccccc2)cc1 (stereo unspecified) | 106%
25 | COc1c(N2CC3CCCNC3C2)c(F)cc2c(=O)c(C(=O)N/N=C/c3c[nH]c4ccccc34)cn(C3CC3)c12 (stereo unspecified) | 110%
26 | NC/C(=C/F)COc1ccc2nc(NCc3cccnc3)oc2c1 | 99.5%
27 | C=CC(=O)N1CCC=C(c2cc3c(N[C@H](C)c4ccccc4)ncnc3[nH]2)C1 | 69%
28 | CS(=O)(=O)Nc1cc(-c2ccc3ncc(C#N)c(Nc4cccc(Cl)c4F)c3c2)cnc1Cl | -26.6% (active)
29 | CCCn1cnc2c(c1=N)C(c1ccc(F)cc1)c1sc3c(CC)cccc3c1O2 (stereo unspecified) | 16.5%
30 | O=S(=O)(NCCCNc1nccc(-c2[nH]c(-c3ccccc3)nc2-c2ccc(Cl)c(O)c2)n1)c1cccc2ccccc12 | 44%
31 | N#Cc1cnc2ccc(-c3cnc(N)nc3)cc2c1N1CCc2cc(F)c(Cl)cc21 | -22.5% (active)
32 | CNc1ncc2cc(-c3ccc(-c4ncccc4F)cc3Cl)c(=O)n(CC3OCC(N)CO3)c2n1 (stereo unspecified) | 34.6%
33 | ClC(Cl)c1nc(-c2ccco2)n2nc(-c3ccccc3)cc2n1 | -2.15% (active)
34 | NC(N)=Nc1ccc(Oc2cccc(Nc3ccc(Cl)cc3)c2)cn1 | 34.1%
35 | CC1=CC(=O)C2=C(C)CC(OC(=O)CCc3ccccc3)[C@@H]3[C@H](OC(=O)[C@@H]3C)[C@@H]12 (stereo partly specified) | 104%
36 | CC/C(=C/c1cc(OC)ccc1O)c1ccc2cc(OC)ccc2[o+]1 | 63.4%
37 | COc1ccc(C(=O)c2c(N)c(C#N)cn2-c2ccccc2OC)cc1 | 13%
38 | CCc1ccc(SC2c3ccc(N(CC)CC)cc3Oc3nc(N)c(C#N)c(N)c32)cc1 (stereo unspecified) | 9.11% (active)

test system: NCI/ADR-RES ovarian; assay: as above; details: 10 µM unless noted

Row | Structure (SMILES) | growth
39 | COc1ccc2c(c1)c(CC(=O)[Se]CC#N)c(C)n2C(=O)c1ccc(Cl)cc1 | -13.8% (active)
40 | C=C(C)[C@@H]1CC[C@]2(COCCCNCCC#N)CC[C@]3(C)[C@H](CC[C@@H]4[C@@]5(C)CC[C@H](OCCCNCCC#N)C(C)(C)[C@@H]5CC[C@]43C)[C@@H]12 | 37.3%
41 | CCN1CCN(Cc2cn(-c3ccc(S(N)(=O)=O)cc3)nn2)CC1 | 111%
42 | COc1cc(OC)c(/C=C/S(=O)(=O)Cc2ccc(OC)c(NCC(=O)NO)c2)c(OC)c1 | 7.63% (active)
43 | CS(=O)(=O)Nc1cc(-c2ccc3ncc(C#N)c(NCc4ccccc4O)c3c2)cnc1Cl | 42.4%
44 | CC1(C)[C@@H](O)CC[C@]2(C)[C@H]3CC[C@@H]4[C@H]5[C@H](C(=O)/C=C\c6ccncc6)CC[C@]5(O)CC[C@@]4(C)[C@]3(C)CC[C@@H]12 | 25.5%
45 | COc1ccccc1N1CCN(C2=CC(=O)C(C)=C(C)C2=O)CC1 | 98.6%
46 | O=C(CSc1nnc(-c2ccc(Cl)cc2)n1-c1ccccc1)Nc1cccc(Cl)c1 | 50.4%
47 | COc1ccccc1C(=O)Nc1cccc2c1C(=O)C(=O)C=C2 | 113%
48 | CCc1cccc(NC(=O)CNc2cc(S(=O)(=O)N(C)C)cc(C)c2C)c1 | 100%
49 | O=C(NNc1nc2cc(F)c(F)cc2n2c(CN3CC4CNCC4C3)ccc12)c1ncccn1 (stereo unspecified) | 62.3%
50 | NC(N)=Nc1ccc(Nc2cccc(Nc3ccc(Cl)c(C(F)(F)F)c3)c2)cn1 | 87.5%
51 | CCN(CC)c1ccc(NC2=C(Cl)C(=O)c3nc(C)ccc3C2=O)cc1 | 51.2%
52 | CC1(C)CC[C@]2(CN)CC[C@]3(C)C(=CC[C@@H]4[C@@]5(C)CCCNC(C)(C)[C@@H]5CC[C@]43C)[C@H]2C1 | 105%
53 | NC(=O)c1cccc(-n2ccc3cc(NC(=O)Nc4ccc(N5CCOCC5)c(C(F)(F)F)c4)ccc32)n1 | 15.9%
54 | C#CCn1cccc1CNc1ccc(OC)cc1 | -53.1% (active)
55 | O=C1[C@@H]2Cc3c([nH]c4ccccc34)[C@H](c3c(Cl)cccc3Cl)N2C(=O)CN1C1CCN(CC2CCCCC2)CC1 | 74.9%
56 | C#CCC#CCN1CCC[C@H]1C(=O)NCC(=O)OC | 96%
57 | COc1ccc(-c2cc(-c3ccc(Cl)cc3)c(C#N)c(=O)n2Cc2ccc(C(=O)O)cc2)cc1 | 83.6%

Row | Structure (SMILES) | growth
58 | COc1ccc2c(c1)Oc1nc(N)c(C#N)c(N)c1C2Sc1ccc(C)cc1 (stereo unspecified) | 5.39% (active)
59 | N#Cc1cccc(CN2CCc3ncn(Cc4ccc(Cl)cc4)c(=O)c3C2)c1 | 14.7%
60 | Cc1nc2ncc(-c3ccc4ncnc(NCc5ccccc5)c4c3)cc2[nH]1 | 104%
61 | N=c1c2cc(-c3ccccc3)oc2ncn1/N=C/c1ccc(Cl)cc1 | 49.6%
62 | COc1ccc(N2C(=O)c3cc(Cl)ccc3NC2SCc2ccccc2)cc1 (stereo unspecified) | 99.1%
63 | COc1c(N2CC3CCCNC3C2)c(F)cc2c(=O)c(C(=O)N/N=C/c3c[nH]c4ccccc34)cn(C3CC3)c12 (stereo unspecified) | 104%
64 | NC/C(=C/F)COc1ccc2nc(NCc3cccnc3)oc2c1 | 111%
65 | C=CC(=O)N1CCC=C(c2cc3c(N[C@H](C)c4ccccc4)ncnc3[nH]2)C1 | 73.7%
66 | CS(=O)(=O)Nc1cc(-c2ccc3ncc(C#N)c(Nc4cccc(Cl)c4F)c3c2)cnc1Cl | 33.7%
67 | CCCn1cnc2c(c1=N)C(c1ccc(F)cc1)c1sc3c(CC)cccc3c1O2 (stereo unspecified) | -13.9% (active)
68 | O=S(=O)(NCCCNc1nccc(-c2[nH]c(-c3ccccc3)nc2-c2ccc(Cl)c(O)c2)n1)c1cccc2ccccc12 | 34.6%
69 | N#Cc1cnc2ccc(-c3cnc(N)nc3)cc2c1N1CCc2cc(F)c(Cl)cc21 | 6.22% (active)
70 | CNc1ncc2cc(-c3ccc(-c4ncccc4F)cc3Cl)c(=O)n(CC3OCC(N)CO3)c2n1 (stereo unspecified) | 79.4%
71 | ClC(Cl)c1nc(-c2ccco2)n2nc(-c3ccccc3)cc2n1 | 4.02% (active)
72 | NC(N)=Nc1ccc(Oc2cccc(Nc3ccc(Cl)cc3)c2)cn1 | 56.5%
73 | CC1=CC(=O)C2=C(C)CC(OC(=O)CCc3ccccc3)[C@@H]3[C@H](OC(=O)[C@@H]3C)[C@@H]12 (stereo partly specified) | 98.2%
74 | CC/C(=C/c1cc(OC)ccc1O)c1ccc2cc(OC)ccc2[o+]1 | 33.5%
75 | COc1ccc(C(=O)c2c(N)c(C#N)cn2-c2ccccc2OC)cc1 | 13.5%
76 | CCc1ccc(SC2c3ccc(N(CC)CC)cc3Oc3nc(N)c(C#N)c(N)c32)cc1 (stereo unspecified) | 5.13% (active)
